Compound activity as filed in PubChem BioAssay.
NCF1 inh = p47phox/p22phox peptide binding inhibitors, primary screen, biochemical, uHTS, NADPH oxidase regulatory subunit; Neutrophil cytosol factor 1 (Homo sapiens), P14598; fluorescence polarization, 2 h; inhibition, % at 24.7 µM; 0.53% of 220,000 active;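 note: 0% = p47phox with labelled peptide and 100% = labelled peptide alone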
Target sequence (P14598 whole entry, looked up): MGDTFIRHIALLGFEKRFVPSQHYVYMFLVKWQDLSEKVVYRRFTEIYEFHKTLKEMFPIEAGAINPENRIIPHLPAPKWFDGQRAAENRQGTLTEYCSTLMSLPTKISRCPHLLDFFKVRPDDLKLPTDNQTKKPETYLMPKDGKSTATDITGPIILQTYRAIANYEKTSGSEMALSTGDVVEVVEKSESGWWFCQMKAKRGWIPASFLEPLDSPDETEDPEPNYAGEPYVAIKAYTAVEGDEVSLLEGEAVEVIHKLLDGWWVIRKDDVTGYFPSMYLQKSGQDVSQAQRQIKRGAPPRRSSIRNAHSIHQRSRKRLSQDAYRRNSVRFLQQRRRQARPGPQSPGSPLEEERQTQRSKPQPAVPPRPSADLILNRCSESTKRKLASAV
Bim-Mcl-1 = inhibitors of Bim peptide binding to Mcl-1, primary screen, biochemical, bead-based flow cytometry, multiplex | Induced myeloid leukemia cell differentiation protein Mcl-1 (Homo sapiens), Q07820 | Bim peptide-Mcl-1 binding | inhibition, % at 10 µM | 0.1% of 190,000 active | AID 1009, 2008; in the data active = inhibition above about 40%;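 note: 0% = no compound tracer wells and 100% = peptide blocker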
Mcl1-Noxa inh = Mcl-1/Noxa binding inhibitors, primary screen, biochemical, TR-FRET, 1536-well; Induced myeloid leukemia cell differentiation protein Mcl-1 (Homo sapiens), Q07820; TR-FRET Mcl-1/Noxa peptide binding, 2 h; inhibition, % at 21.7 µM; 1.5% of 220,000 active; AID 1022, 2008;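 active = compounds that cut the protein-peptide binding signal by more than 50% relative to plate controls in a single-dose test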;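 note: His-tagged Mcl-1 with rhodamine Noxa BH3 peptide and terbium anti-His antibody; 0% = Mcl-1 plus Noxa peptide wells and 100% = peptide-only wells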
eIF4E-4G inh = eIF4E–eIF4G protein interaction inhibitors, primary screen, biochemical, uHTS, TR-FRET, eIF4GI fragment; Eukaryotic translation initiation factor 4E (Mus musculus) + Eukaryotic translation …; TR-FRET eIF4E-eIF4GI(517-606) binding, 2 h; inhibition, % at 21.7 µM; 0.37% of 220,000 active; AID 782, 2007;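 note: 0% = full FRET control wells and 100% = background wells lacking eIF4GI fragment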
14-3-3 Bad inh = inhibitors of 14-3-3 zeta/Bad binding, primary screen, biochemical, TR-FRET, bovine 14-3-3 zeta; 0.71% of 220,000 active; AID 781, 2007; TR-FRET 14-3-3zeta/Dy647-pBad peptide displacement, 1 h; 14-3-3 protein zeta/delta (Bos taurus), P63103; inhibition, % at 21.7 µM;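 active = inhibition above about 70%, limit read from the data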;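 note: 0% = full 14-3-3 plus peptide FRET controls and 100% = background without 14-3-3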
Target sequence (P63103 whole entry, looked up): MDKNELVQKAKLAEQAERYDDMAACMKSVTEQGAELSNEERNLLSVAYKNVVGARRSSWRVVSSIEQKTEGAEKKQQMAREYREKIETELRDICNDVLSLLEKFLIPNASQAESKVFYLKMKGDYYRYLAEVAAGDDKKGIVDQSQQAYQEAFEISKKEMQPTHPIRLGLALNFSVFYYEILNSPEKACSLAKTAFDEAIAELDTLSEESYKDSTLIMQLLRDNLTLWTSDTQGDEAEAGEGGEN
Mcl1-Bid inh = Mcl-1/Bid binding inhibitors, primary screen, biochemical, TR-FRET, 1536-well; inhibition, % at 21.7 µM; TR-FRET Mcl-1/Bid-Dy647 peptide binding; 0.97% of 220,000 active; Induced myeloid leukemia cell differentiation protein Mcl-1 (Homo sapiens), Q07820;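 active = compounds that cut the binding signal by more than half at the single screening dose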;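 note: His-tagged Mcl-1 with europium anti-His antibody binding Bid BH3 peptide; 0% = Mcl-1 plus peptide wells and 100% = peptide-only wells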
Starred values were filed as active, the others as inactive; x = no result shown; ! = a repeat was not active; [ ] = remark or other dose. An excerpt weighted towards active compounds, which were near 3.3% of everything screened.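 Rule for the calls, unless noted: active = inhibition above about 30% (limit read from the data); inactive = the rest.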

SMILES | NCF1 inh | Bim-Mcl-1 | Mcl1-Noxa inh | eIF4E-4G inh | 14-3-3 Bad inh | Mcl1-Bid inh
CC(C)NC(=O)C(OC(=O)c1ccccc1)C(OC(=O)c1ccccc1)C(=O)O (centres undefined) | -13 | -4 | 2 | 0 | 70* | 15
COCCn1c(=N)c(C(=O)NCCc2ccc(OC)cc2)cc2c(=O)n3cccc(C)c3nc21 | x | -1 | x | x | x | x
Cc1c2n(c3ccccc13)CC/C2=N\O | -9 | x | -10 | 8 | 15 | 1
CC(C)OP(=O)(OC(C)C)C(O)c1cccc([N+](=O)[O-])c1 (centres undefined) | -10 | x | -6 | -13 | 0 | -17
CS(=O)(=O)ON=C1CCN(S(=O)(=O)c2ccccc2)CC1 | -5 | -5 | 12 | 3 | -9 | -15
CS(=O)(=O)Nc1nc2n(n1)C(c1ccccc1)CC(c1ccccc1)N2 (centres undefined) | -5 | x | -19 | 2 | -4 | -20
O=C1CC(=O)N(Cc2ccco2)C(=O)N1 | -26 | -1 | 14 | 31* | 60 | -47
O=C(CCNS(=O)(=O)c1cccs1)N1CCCCCC1 | -6 | 0 | -13 | 38* | 6 | -9
CCC(=O)Nc1ccccc1C(=O)OCC(=O)c1cccc2ccccc12 | -5 | -1 | -3 | 0 | 85*[fluorescence artefact?] | 4
Fc1ccc(CNn2cnnc2SCc2ccc(F)cc2)cc1 | -15 | 0 | 3 | -2 | -4 | 2
CS(=O)(=O)N1CCN(c2ccc([N+](=O)[O-])c(NCCN3CCOCC3)c2)CC1 | 144* | -3 | 23 | -3 | 6 | -37
COc1ccc(-c2nnc(SCc3ccccn3)n2C)cc1 | -11 | 6 | 2 | 1 | -5 | -7
COc1ccccc1OCCCCN1CCN(c2ccccc2OC)CC1 | 1 | -3 | -4 | 5 | 81* | 13
CN(C)c1ccc(/C=C2/C=C(c3ccc4c(c3)CCCC4)OC2=O)cc1 | 45* | x | -2 | -5 | 2 | -109
O=C(N/C(=C\c1cccc([N+](=O)[O-])c1)C(=O)N1CCOCC1)c1ccc([N+](=O)[O-])cc1 | 2 | 0 | 0 | 1 | -4 | -30
COc1cccc(OC)c1OCCCCn1cnc2ccccc2c1=O | -4 | -3 | 3 | 0 | 43 | 51*
O=C(NNS(=O)(=O)c1ccc2ccccc2c1)c1cccnc1 | -11 | 1 | 11 | 6 | 15 | -84
CCCCCCN1C=CC(=C/C=C(\C#N)C(=O)OCC)C=C1 | 33* | -2 | 5 | 4 | -16 | 1
COC(=O)C1=C(C(=O)OC)C(c2ccc(OC)c(OC)c2)c2sc(=O)[nH]c2S1 (centres undefined) | 3 | 2 | 7 | 21 | -13 | -25
COc1ccc(OC)c(NC(=O)COC(=O)c2c3c(nc4ccccc24)CCCC3)c1 | -5 | -2 | 9 | -4 | -2 | -3
COc1ccc(Cn2c(=O)cc(N)n(-c3ccccc3C)c2=O)cc1 | -5 | x | 0 | 6 | 97* | 0
Cn1cc(/C=C2\SC(=O)NC2=S)c2ccccc21 | -8 | 0 | 35 | -5 | -7 | -36
CCCc1nc(NC(=O)c2ccccc2)nc(NC(=O)c2ccccc2)n1 | 2 | x | 28 | 8 | 2 | 14
O=C(O)c1ccc(S(=O)(=O)Nc2ccc(O)c(Sc3nc4ccccc4s3)c2)cc1 | -30 | 0 | 51* | 2 | 12 | -46
[O-][n+]1c2c(nn1-c1ccccc1)/C(=N/O)CCC2 | -13 | 3 | 5 | 2 | -5 | -22
SMILES | NCF1 inh | Bim-Mcl-1 | Mcl1-Noxa inh | eIF4E-4G inh | 14-3-3 Bad inh | Mcl1-Bid inh
Cn1c(C(=O)NC2CC2)cc(=O)n(C)c1=O | -8 | -1 | 1 | 2 | -11 | 5
C/C=C(\C)CN1CCN(c2ccccc2)CC1 | 1 | -2 | 45 | 12 | 74* | 45
CCN1N=C(c2cc(Cl)sc2Cl)CSC1=O | 14 | 2 | 4 | 1 | 0 | 9
COc1ccc(C(=O)Nc2cc(C)on2)cc1S(=O)(=O)N1CC(c2ccccc2)CC1=O (centres undefined) | -11 | -4 | 11 | 1 | 90* | -28
COC(C/C=C\[C@@H](O)COCc1ccccc1)OC | -3 | x | -18 | 2 | -9 | 7
O=C(Cc1ccc(S(=O)(=O)N2CCOCC2)s1)Nc1nc2c(s1)CCCC2 | -27 | 0 | 71* | 1 | 54 | -59
CCS(=O)(=O)Nc1cccc(C2=NN(S(=O)(=O)c3ccc(C)cc3)C(c3ccco3)C2)c1 (centres undefined) | -22 | -2 | 6 | 0 | -1 | -7
O=C(/C=C/c1ccc2c(c1)OCO2)Nc1ccc(Cl)cn1 | 10 | -2 | 17 | -7 | 27 | 63*
O=C(N/N=C/c1ccco1)c1ccc(N2CCCC2=O)cc1 | -5 | -1 | 8 | 4 | -5 | 93*
O=S(=O)(Nc1cccc(-c2cn3ccsc3n2)c1)c1ccc(F)cc1 | -13 | -2 | 0 | -1 | -21 | 98*
COc1cc(-c2nnc(SCc3cc(=O)oc4cc(O)c(O)cc34)o2)cc(OC)c1OC | -20 | 5 | 77* | 14 | -8 | -72
CCCn1c(=O)c(C(=O)Nc2ccccc2C(=O)OC)c(O)c2ccccc21 | 45* | 0 | 14 | -10 | -2 | 14
COc1ccccc1C1CCN(c2cc(O)ccc2[N+](=O)[O-])CC1 | -8 | x | -18 | -3 | 2 | 0
CN(C)CCC1Sc2ccccc2Oc2ccccc21 (centres undefined) | -12 | 2 | 25 | -2 | 66 | 58*
COC(=O)c1[nH]c2ccc(Br)cc2c1NC(=O)CN1CCCCC1CCO (centres undefined) | -12 | -3 | -2 | -20 | 91* | -49
NC(=O)c1ccsc1NC(=O)COC(=O)CCOc1ccccc1 | -13 | x | 25 | 4 | 22 | -21
CC(C(=O)N1CCCCCC1)c1ccc([N+](=O)[O-])cc1 (centres undefined) | x | -2 | -11 | -2 | 5 | -3
CCC(C(=O)Nc1ccsc1C(=O)OC)c1ccccc1 (centres undefined) | -8 | 4 | 12 | -2 | -10 | -35
Cc1ccc(O)c(CNc2ccc(S(=O)(=O)Nc3nccs3)cc2)c1 | -15 | x | 18 | -6 | 1 | -75
